Hit rate of the full screen: of about 5,500 compounds, about 2,000 (36%) were called active. About 18% were inconclusive and are not listed. No stated cut-off is given here; in the data, active means normalized growth mostly below about 0.91 (no sharp cut-off); inconclusive means no clear call, values can overlap the other calls; inactive means mostly above about 0.92. The list shows a part of the results.
Assay: chemical genetic growth profiling, strain panel (AID 1159580);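 further: tested at 20 µM; growth read once vehicle control cultures reached saturation at 30 °C; 1 = growth at the plate median or of vehicle wells; lower values mean less growth of the strain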
Conditions: growth OD
[1] = S. cerevisiae deletion strains, locus YAL013W, strain DEP1, active compounds read low
[2] = S. cerevisiae deletion strains, locus YBR229C, strain ROT2, active compounds read low
[3] = S. cerevisiae deletion strains, locus YDL101C, strain DUN1, active compounds read low
[4] = S. cerevisiae deletion strains, locus YDR150W, strain NUM1, active compounds read low
[5] = S. cerevisiae deletion strains, locus YEL061C, strain CIN8, active compounds read low
[6] = S. cerevisiae deletion strains, locus YGR078C, strain PAC10, active compounds read low
[7] = S. cerevisiae deletion strains, locus YHR030C, strain SLT2, active compounds read low
[8] = S. cerevisiae deletion strains, locus YHR087W, strain rtc3, active compounds read low
[9] = S. cerevisiae deletion strains, locus YJL187C, strain SWE1, active compounds read low
[10] = S. cerevisiae deletion strains, locus YJR043C, strain POL32, active compounds read low
[11] = S. cerevisiae deletion strains, locus YJR075W, strain HOC1, active compounds read low
[12] = S. cerevisiae deletion strains, locus YLR039C, strain RIC1, active compounds read low
[13] = S. cerevisiae deletion strains, locus YLR058C, strain SHM2 (second series), active compounds read low
[14] = S. cerevisiae deletion strains, locus YLR085C, strain ARP6, active compounds read low
[15] = S. cerevisiae deletion strains, locus YLR262C, strain YPT6, active compounds read low
[16] = S. cerevisiae deletion strains, locus YML094W, strain GIM5, active compounds read low
[17] = S. cerevisiae deletion strains, locus YMR219W, strain ESC1, active compounds read low
[18] = S. cerevisiae deletion strains, locus YMR263W, strain SAP30, active compounds read low
[19] = S. cerevisiae deletion strains, locus YMR307W, strain GAS1, active compounds read low
[20] = S. cerevisiae deletion strains, locus YNL153C, strain GIM3, active compounds read low
[21] = S. cerevisiae deletion strains, locus YNL298W, strain CLA4 (second series), active compounds read low
[22] = S. cerevisiae deletion strains, locus YNL322C, strain KRE1, active compounds read low
[23] = S. cerevisiae deletion strains, locus YNR030W, strain Alg12, active compounds read low
[24] = S. cerevisiae deletion strains, locus YPL055C, strain LGE1, active compounds read low
[25] = S. cerevisiae deletion strains, locus YPL241C, strain CIN2, active compounds read low
[26] = S. cerevisiae deletion strains, locus YPR135W, strain CTF4, active compounds read low

Measured: normalized growth

CCCc1cc(C(=O)Nc2ccc(N(CC)CC)cc2)nn1-c1ccccc1
inactive: [1] 0.98 | [2] 0.983 | [3] 0.981 | [4] 0.966 | [6] 0.975 | [8] 0.981 | [9] 0.991 | [10] 0.973 | [11] 0.967 | S. cerevisiae deletion strains, locus YKL190W, strain CNB1, active compounds read low 0.96 | [12] 1 | [13] 0.982 | [14] 0.813 | [15] 0.915 | [16] 0.911 | [17] 0.999 | [18] 0.991 | [20] 0.987 | [21] 0.884 | [22] 0.991 | [23] 0.89 | [24] 0.973 | [25] 0.92 | [26] 0.718 | S. cerevisiae strains, strain wild type, active compounds read low 0.922
active: S. cerevisiae deletion strains, locus YDL134C, strain PPH21, active compounds read low 0.873 | [5] 0.895 | [7] 0.276 | [19] 0.275 | S. cerevisiae deletion strains, locus YOL006C, strain TOP1, active compounds read low 0.626

O=C(NC(c1ccccc1)C(N=Cc1ccccc1)c1ccccc1)c1ccccc1 (centres undefined)
inactive: [1] 1 | [2] 1.02 | S. cerevisiae deletion strains, locus YCL061C, strain MRC1, active compounds read low 1.02 | [3] 1 | [4] 0.959 | [5] 1.03 | [6] 1.01 | S. cerevisiae deletion strains, locus YGR229C, strain SMI1, active compounds read low 1.02 | [7] 1.05 | [8] 1 | [9] 1.02 | [10] 1.02 | [11] 1.01 | [12] 1.04 | [13] 1.03 | [14] 1.03 | [15] 1.1 | [16] 1.01 | [17] 1.01 | [18] 0.978 | [19] 0.999 | [20] 0.998 | [21] 1.05 | [22] 1 | [23] 1.02 | [24] 0.917 | [25] 1.01 | [26] 1.01

C(=NC(N=Cc1ccccc1)c1ccccc1)c1ccccc1 (centres undefined)
active: S. cerevisiae deletion strains, locus YLR113W, strain HOG1, active compounds read low 0.856
inactive: S. cerevisiae deletion strains, locus YAR019C, strain CDC15, active compounds read low 0.983 | S. cerevisiae deletion strains, locus YBL105C, strain PKC1, active compounds read low 0.991 | S. cerevisiae deletion strains, locus YBR135W, strain CKS1, active compounds read low 0.986 | S. cerevisiae deletion strains, locus YBR136W, strain MEC1, active compounds read low 0.977 | S. cerevisiae deletion strains, locus YBR160W, strain CDC28, active compounds read low 0.989 | S. cerevisiae deletion strains, locus YDL017W, strain CDC7, active compounds read low 0.99 | S. cerevisiae deletion strains, locus YDL028C, strain MPS1, active compounds read low 0.984 | [3] 0.994 | S. cerevisiae deletion strains, locus YDL108W, strain KIN28, active compounds read low 0.976 | S. cerevisiae deletion strains, locus YDL132W, strain cdc53, active compounds read low 0.992 | S. cerevisiae deletion strains, locus YDL214C, strain PRR2, active compounds read low 0.956 | S. cerevisiae deletion strains, locus YDR052C, strain DBF4, active compounds read low 0.989 | S. cerevisiae deletion strains, locus YDR054C, strain cdc34, active compounds read low 0.991 | S. cerevisiae deletion strains, locus YDR226W, strain ADK1, active compounds read low 0.992 | S. cerevisiae deletion strains, locus YDR477W, strain SNF1, active compounds read low 0.963 | S. cerevisiae deletion strains, locus YER123W, strain YCK3, active compounds read low 0.937 | S. cerevisiae deletion strains, locus YER133W, strain GLC7, active compounds read low 0.971 | S. cerevisiae deletion strains, locus YFL009W, strain cdc4, active compounds read low 0.992 | S. cerevisiae deletion strains, locus YFL029C, strain CAK1, active compounds read low 0.981 | S. cerevisiae deletion strains, locus YFR003C, strain YPI1, active compounds read low 0.989 | S. cerevisiae deletion strains, locus YFR019W, strain FAB1, active compounds read low 0.962 | S. cerevisiae deletion strains, locus YFR028C, strain CDC14, active compounds read low 0.995 | S. cerevisiae deletion strains, locus YGR040W, strain KSS1, active compounds read low 0.958 | S. cerevisiae deletion strains, locus YGR052W, strain FMP48, active compounds read low 1.03 | S. cerevisiae deletion strains, locus YGR092W, strain DBF2, active compounds read low 0.974 | [7] 0.919 | S. cerevisiae deletion strains, locus YHR079C, strain IRE1, active compounds read low 0.934 | S. cerevisiae deletion strains, locus YHR082C, strain KSP1, active compounds read low 0.986 | S. cerevisiae deletion strains, locus YHR205W, strain SCH9, active compounds read low 0.894 | S. cerevisiae deletion strains, locus YIL147C, strain SLN1, active compounds read low 0.984 | S. cerevisiae deletion strains, locus YJL095W, strain BCK1, active compounds read low 0.918 | S. cerevisiae deletion strains, locus YJL128C, strain PBS2, active compounds read low 0.961 | S. cerevisiae deletion strains, locus YJL157C, strain FAR1, active compounds read low 0.977 | S. cerevisiae deletion strains, locus YJR016C, strain ILV3, active compounds read low 0.997 | S. cerevisiae deletion strains, locus YJR066W, strain TOR1 (second series), active compounds read low 0.937 | S. cerevisiae deletion strains, locus YJR066W, strain TOR1, active compounds read low 0.973 | S. cerevisiae deletion strains, locus YKL048C, strain ELM1, active compounds read low 0.957 | S. cerevisiae deletion strains, locus YKL067W, strain YNK1, active compounds read low 0.956 | S. cerevisiae deletion strains, locus YKL101W, strain HSL1, active compounds read low 0.941 | S. cerevisiae deletion strains, locus YKL193C, strain SDS22, active compounds read low 0.995 | S. cerevisiae deletion strains, locus YKL203C, strain TOR2, active compounds read low 1.02 | S. cerevisiae deletion strains, locus YLR133W, strain CKI1, active compounds read low 0.958 | S. cerevisiae deletion strains, locus YLR403W, strain SFP1, active compounds read low 0.945 | S. cerevisiae deletion strains, locus YML070W, strain DAK1, active compounds read low 0.947 | S. cerevisiae deletion strains, locus YMR001C, strain CDC5, active compounds read low 0.995 | S. cerevisiae deletion strains, locus YMR205C, strain PFK2 (second series), active compounds read low 0.953 | S. cerevisiae deletion strains, locus YMR277W, strain FCP1, active compounds read low 0.998 | S. cerevisiae deletion strains, locus YNL006W, strain LST8, active compounds read low 0.994 | S. cerevisiae deletion strains, locus YNL020C, strain ARK1, active compounds read low 0.966 | S. cerevisiae deletion strains, locus YNL161W, strain CBK1, active compounds read low 0.992 | S. cerevisiae deletion strains, locus YNL183C, strain NPR1, active compounds read low 0.946 | S. cerevisiae deletion strains, locus YNL207W, strain RIO2, active compounds read low 0.983 | S. cerevisiae deletion strains, locus YNL222W, strain SSU72, active compounds read low 0.99 | S. cerevisiae deletion strains, locus YNL307C, strain MCK1 (second series), active compounds read low 0.964 | S. cerevisiae deletion strains, locus YOL078W, strain AVO1, active compounds read low 0.992 | S. cerevisiae deletion strains, locus YOL136C, strain PFK27, active compounds read low 0.968 | S. cerevisiae deletion strains, locus YOR061W, strain CKA2, active compounds read low 0.942 | S. cerevisiae deletion strains, locus YOR119C, strain RIO1, active compounds read low 0.972 | S. cerevisiae deletion strains, locus YOR231W, strain MKK1, active compounds read low 0.911 | S. cerevisiae deletion strains, locus YOR329C, strain SCD5, active compounds read low 0.989 | S. cerevisiae deletion strains, locus YPL031C, strain PHO85, active compounds read low 0.962 | S. cerevisiae deletion strains, locus YPL153C, strain RAD53, active compounds read low 0.955 | S. cerevisiae deletion strains, locus YPL204W, strain HRR25, active compounds read low 0.976 | S. cerevisiae deletion strains, locus YPL209C, strain IPL1, active compounds read low 0.99 | S. cerevisiae deletion strains, locus YPL256C, strain CLN2, active compounds read low 0.913 | S. cerevisiae deletion strains, locus YPR025C, strain CCL1, active compounds read low 0.991 | S. cerevisiae deletion strains, locus YPR106W, strain ISR1, active compounds read low 0.99 | S. cerevisiae deletion strains, locus YPR111W, strain DBF20, active compounds read low 0.985 | S. cerevisiae deletion strains, strain NNK1, active compounds read low 0.981 | S. cerevisiae deletion strains, strain TSCII, active compounds read low 0.991

Source: PubChem BioAssay AID1159580 (chemical genetic matrix, 2015)
